Consider 3 compounds from PubChem BioAssay (NCATS).

Inconclusive results are not listed. Some structures have more than one record in an assay (separate samples or runs), and their calls can disagree. Calls of active or inactive are those of the source. Unless noted, the call rests on the fitted dose curve; in most records, active means well fitted curve in the direction sought with a large enough effect; inconclusive means small, poorly fitted or top-dose-only effect, or another doubt; inactive means no such curve, though single readings can be large; an effect the other way counts as inactive or inconclusive.

For test [1], the system named is Zika virus NS2B-NS3 protease. Put plainly: Primary screen GU AMC qHTS for Zika virus inhibitors (AID 1347154). Further: nearly all actives have a fitted effect of over 70% in size. The essentials:
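Fluorogenic AMC-substrate cleavage by noncovalent NS2B-NS3 protease complex (25 nM, pH 8.0 Tris buffer with Tween 20) followed for 15 minutes at room temperature (~20% conversion). Percent inhibition from ex340/em450 signal change, fitted by 4-parameter Hill equation.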
Background: qHTS replaces the single test concentration by a dilution series.

A short description of test [2]: Confirmatory qHTS for small molecule stabilizers of the endoplasmic reticulum resident proteome: Secreted ER Calcium Modulated Protein (SERCaMP) assay (AID 1508628). Further: nearly all actives have a fitted effect of over 40% in size. Further: potency means the concentration at half of the fitted maximal effect. In outline:
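Reporter secretion upon ER calcium depletion (100 nM thapsigargin, 4 h, 37C) is measured as medium luminescence with coelenterazine, after 16 h compound pretreatment of SH-SY5Y-GLuc-SERCaMP cells; primary at three concentrations up to 38.3 uM, follow-up at 11 (up to 76.6 uM).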

The target in test [3] is Calcium and integrin-binding protein 1 (Homo sapiens) (UniProt Q99828). The test is described as follows: Primary qHTS for Identification of Calcium Integrin Binding Protein 1 (CIB1) Competitor (AID 1508620). In outline:
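CIB1-GST (1 uM final) and compound incubated 15 min at room temperature before adding FITC-alphaIIb peptide tracer (100 nM final). Competition for binding read by fluorescence polarization (ex 480, em 540) after another 15 min at room temperature.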

Test [4] deals with Cytochrome P450 3A4 (Homo sapiens) (UniProt P08684). The test is described as follows: Cytochrome P450 family 3 subfamily A member 4 (CYP3A4) small molecule antagonists: luciferase qHTS assay (AID 1645841; active means well fitted curve in the direction sought with a large enough effect in the repeat runs; an effect the other way counts as inactive or inconclusive; further: nearly all actives have a fitted effect of over 45% in size). The essentials: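 Luminescent CYP3A4 activity readout: compounds plus enzyme-substrate mix 10 min at room temperature, reaction started with NADPH regenerating system for 1 h, stopped with detection reagent, read after 20 min. Ketoconazole served as control.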
Chain of Cytochrome P450 3A4 (Homo sapiens) (P08684 whole entry, looked up): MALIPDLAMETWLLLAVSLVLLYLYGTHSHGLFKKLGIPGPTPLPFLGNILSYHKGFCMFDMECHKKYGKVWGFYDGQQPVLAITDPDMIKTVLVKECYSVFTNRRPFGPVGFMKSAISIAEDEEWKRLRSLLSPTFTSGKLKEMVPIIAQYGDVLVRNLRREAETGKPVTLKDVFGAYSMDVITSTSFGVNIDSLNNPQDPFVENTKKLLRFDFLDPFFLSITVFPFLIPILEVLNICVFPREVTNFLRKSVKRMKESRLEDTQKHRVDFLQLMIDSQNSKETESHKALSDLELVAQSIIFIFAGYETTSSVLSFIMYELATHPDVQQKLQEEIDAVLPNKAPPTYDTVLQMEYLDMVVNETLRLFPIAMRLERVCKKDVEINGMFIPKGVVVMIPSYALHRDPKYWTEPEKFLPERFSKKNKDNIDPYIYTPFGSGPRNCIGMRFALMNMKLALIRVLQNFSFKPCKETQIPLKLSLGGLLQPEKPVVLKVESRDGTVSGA

Test [5] addresses Cytochrome P450 2C9 (Homo sapiens) (UniProt P11712). Put plainly: Cytochrome P450 family 2 subfamily C member 9 (CYP2C9) small molecule antagonists: luciferase qHTS assay (AID 1645842; active means well fitted curve in the direction sought with a large enough effect in the repeat runs; an effect the other way counts as inactive or inconclusive; further: nearly all actives have a fitted effect of over 55% in size). In outline:
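P450-Glo CYP2C9 system: proluciferin substrate with enzyme in mix containing 0.4% BSA, 10 min at room temperature, then NADPH regeneration solution added and incubated 1 h at 37C. Detection reagent stopped reaction; luminescence read after 20 min as RLU.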

The nature of test [6]: Primary qHTS for inhibitors of nuclear receptor binding SET domain protein 2 (NSD2) in an isogenic RCH-ACV NSD2 p.E1099K mutant (9B) (AID 1645876). Further: on the % scale 0 is the no-effect control and ±100 the full control effect; nearly all actives have a fitted effect of over 70% in size.
A short description of test [7]: Primary qHTS for inhibitors of nuclear receptor binding SET domain protein 2 (NSD2) in an RCH-ACV wild type WT cells (2C) (AID 1645877). Further: nearly all actives have a fitted effect of over 70% in size.
Test [8] deals with Glutathione peroxidase 1 (Homo sapiens) (UniProt P07203). Put plainly: Primary qHTS Assay for Inhibitors of Recombinant Selenoprotein Glutathione Peroxidase 1 (GPX1) (AID 1845191). Further: on the % scale 0 is the no-effect control and ±100 the full control effect; nearly all actives have a fitted effect of over 65% in size. In outline:
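NADPH consumption tracked by fluorescence at 340/450 nm between t=0 and t=15 min, room temperature. Final mix: 10 nM GPX1, 100 nM glutathione reductase, 1 mM GSH, 0.5 mM NADPH, 0.5 mM cumene hydroperoxide, 0.01% BSA; 30 min compound–enzyme preincubation.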

Test [9] has as its target Phospholipid hydroperoxide glutathione peroxidase GPX4 (Homo sapiens) (UniProt P36969). Put plainly: Primary qHTS Assay for Inhibitors of Recombinant Selenoprotein Glutathione Peroxidase 4 (GPX4) (AID 1845192). Further: nearly all actives have a fitted effect of over 65% in size. Conditions: outcome: dose series up to 50 µM unless noted. In outline: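 NADPH consumption followed by fluorescence at 340/450 nm, t=0 and after 15 min at room temperature. Reaction started with cumene hydroperoxide (0.5 mM final) after 30 min compound–GPX4 preincubation; final 200 nM GPX4, 100 nM GR, 1 mM GSH, 0.5 mM NADPH.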

Test [10] is described as follows: Counterscreen qHTS for small molecule stabilizers of the endoplasmic reticulum resident proteome: GLuc-NoTag assay (AID 1508627).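 Further: series mostly up to about 76 µM; 0% = thapsigargin alone and -100% = DMSO vehicle control.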 The essentials: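 Counterscreen line: SH-SY5Y-GLuc-NoTag cells, treated with compound 19 hr before a 4 hr, 100 nM thapsigargin calcium depletion. Secreted Gaussia luciferase in the medium was measured by luminescence after coelenterazine was added (0.07x final), with cells unlysed.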
A general note: The purpose of a counterscreen is to sort out artefacts and off-target activity.

A short description of test [11]: Cell Viability qHTS for small molecule stabilizers of the endoplasmic reticulum resident proteome (AID 1508629).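 Further: human SH-SY5Y neuroblastoma cells carrying the GLuc-SERCaMP reporter; compound exposure about 46 h in total before the viability read; on the % scale 0 is the no-effect control and ±100 the full control effect.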 To be noted: cell viability counter-screen, 100 nM thapsigargin for final 4 h.

Chain of Phospholipid hydroperoxide glutathione peroxidase GPX4 (Homo sapiens) (P36969 whole entry, looked up): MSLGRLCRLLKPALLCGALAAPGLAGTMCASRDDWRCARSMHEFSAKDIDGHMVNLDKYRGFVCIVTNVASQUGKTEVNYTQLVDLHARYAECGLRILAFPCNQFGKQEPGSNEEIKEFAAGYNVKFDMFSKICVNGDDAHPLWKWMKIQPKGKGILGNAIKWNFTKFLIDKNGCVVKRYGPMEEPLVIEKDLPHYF
Chain of Calcium and integrin-binding protein 1 (Homo sapiens) (Q99828 whole entry, looked up): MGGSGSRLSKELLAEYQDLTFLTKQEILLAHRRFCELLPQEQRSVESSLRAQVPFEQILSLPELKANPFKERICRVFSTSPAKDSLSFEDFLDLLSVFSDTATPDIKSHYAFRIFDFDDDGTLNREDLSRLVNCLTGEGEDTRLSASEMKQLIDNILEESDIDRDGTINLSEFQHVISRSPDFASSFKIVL
Chain of Glutathione peroxidase 1 (Homo sapiens) (P07203 whole entry, looked up): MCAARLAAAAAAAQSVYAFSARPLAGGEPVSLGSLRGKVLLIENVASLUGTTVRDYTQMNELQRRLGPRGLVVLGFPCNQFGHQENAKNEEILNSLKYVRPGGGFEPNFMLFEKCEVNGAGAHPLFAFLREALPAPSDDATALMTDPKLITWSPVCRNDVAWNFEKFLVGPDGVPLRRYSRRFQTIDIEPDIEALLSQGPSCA
Chain of Cytochrome P450 2C9 (Homo sapiens) (P11712 whole entry, looked up): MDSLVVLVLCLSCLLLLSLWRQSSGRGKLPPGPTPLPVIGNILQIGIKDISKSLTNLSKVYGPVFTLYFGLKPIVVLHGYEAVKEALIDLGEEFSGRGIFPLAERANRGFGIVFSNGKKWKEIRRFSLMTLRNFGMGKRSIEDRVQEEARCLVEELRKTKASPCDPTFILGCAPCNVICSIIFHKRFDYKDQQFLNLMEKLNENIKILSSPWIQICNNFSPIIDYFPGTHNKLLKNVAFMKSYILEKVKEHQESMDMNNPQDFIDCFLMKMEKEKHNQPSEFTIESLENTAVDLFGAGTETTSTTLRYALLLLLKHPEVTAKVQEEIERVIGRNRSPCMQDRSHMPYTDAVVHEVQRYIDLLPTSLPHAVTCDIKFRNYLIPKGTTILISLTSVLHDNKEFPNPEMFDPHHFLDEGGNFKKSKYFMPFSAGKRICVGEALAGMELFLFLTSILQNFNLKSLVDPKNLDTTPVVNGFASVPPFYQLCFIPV

Take `Cc1cc(C)c(N(Cc2ccccc2)S(=O)(=O)c2ccc(OCCNC(=O)c3cc4ccccc4o3)cc2)c(C(=O)NO)c1`: the Potency result in [1] and in test [2] was “inactive” throughout.
Take `CCCCN=C(N)NC(=N)N`: the outcome in test [1], in test [3], in test [4] and in test [5] was inactive. Further, the Potency entry in test [6], in test [7] and in test [8] was “inactive” each time. The outcome in [9] was “inactive [setting not given]”.
In the case of `N#Cc1cc2c(OCC(O)CN3CCN(C(c4ccccc4)c4ccccc4)CC3)cccc2[nH]1` (centres undefined), the Potency entry in test [1] and in [10] was “inactive” each time. In test [2], the Potency is 3.98 µM (active) and inactive. Also, in [11], the max response is 3.24% (inactive).
